Assay [1] in a line: qHTS assay to identify aromatase inhibitors - cell viability counter screen (AID 743084).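 Note: cells stimulated with testosterone during compound exposure; nearly all actives have a fitted effect of over 55% in size.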 In general terms: In qHTS, concentration-response curves come from the screen itself.
Assay [2] has as its target Aryl hydrocarbon receptor (Homo sapiens) (UniProt P35869). Put plainly: qHTS assay to identify small molecule that activate the aryl hydrocarbon receptor (AhR) signaling pathway (AID 743085).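 For activation: HG2L7.5c1 human HepG2 liver cells with stably integrated DRE-driven firefly reporter; series mostly up to about 70 µM.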 Note: nearly all actives have a fitted effect of over 15% in size. The method in brief: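 Reporter assay in engineered HepG2 line HG2L7.5c1, whose plasmid carries twenty dioxin responsive elements upstream of firefly luciferase. Treatment lasted 24 h at 37C; ONE-Glo luminescence gauged induction.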

A short description of assay [3]: qHTS assay to identify small molecule that activate the aryl hydrocarbon receptor (AhR) signaling pathway - cell viability counter screen (AID 743086). Note: nearly all actives have a fitted effect of over 45% in size. Put shortly:
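Cytotoxicity counter screen: CellTiter-Fluor signal (30 min, 37 C) in 4000 HepG2 cells/well carrying the DRE-luciferase reporter, following 24 h compound exposure at 37 C.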

The target in assay [4] is Peroxisome proliferator-activated receptor gamma (Homo sapiens) (UniProt P37231). In words: qHTS assay to identify small molecule agonists of the peroxisome proliferator-activated receptor gamma (PPARg) signaling pathway (AID 743094; active = well fitted activation curve with a large enough effect in the signal ratio in the repeat runs, not every such curve was filed as active; the % refers to the signal ratio). Put shortly:
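Compounds dissolved in DMSO were added to PPARg UAS-bla HEK293H cells for 17 h at 37C, and reporter expression was quantified by fluorescence intensity after 1 h with LiveBLAzer B/G FRET substrate.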

Inconclusive results are not listed. Activity calls are given as the source filed them. Unless noted, calls come from the whole dose curve; as a rule, active = well fitted curve in the direction sought with a large enough effect in the repeat runs; inconclusive = weak or mixed curves; inactive = no such curve, though single readings can be large; an effect the other way counts as inactive or inconclusive.

The record followed here is PubChem BioAssay (Tox21).
Potency is the fitted concentration of half-maximal effect.

Chain of Peroxisome proliferator-activated receptor gamma (Homo sapiens) (P37231 whole entry, looked up): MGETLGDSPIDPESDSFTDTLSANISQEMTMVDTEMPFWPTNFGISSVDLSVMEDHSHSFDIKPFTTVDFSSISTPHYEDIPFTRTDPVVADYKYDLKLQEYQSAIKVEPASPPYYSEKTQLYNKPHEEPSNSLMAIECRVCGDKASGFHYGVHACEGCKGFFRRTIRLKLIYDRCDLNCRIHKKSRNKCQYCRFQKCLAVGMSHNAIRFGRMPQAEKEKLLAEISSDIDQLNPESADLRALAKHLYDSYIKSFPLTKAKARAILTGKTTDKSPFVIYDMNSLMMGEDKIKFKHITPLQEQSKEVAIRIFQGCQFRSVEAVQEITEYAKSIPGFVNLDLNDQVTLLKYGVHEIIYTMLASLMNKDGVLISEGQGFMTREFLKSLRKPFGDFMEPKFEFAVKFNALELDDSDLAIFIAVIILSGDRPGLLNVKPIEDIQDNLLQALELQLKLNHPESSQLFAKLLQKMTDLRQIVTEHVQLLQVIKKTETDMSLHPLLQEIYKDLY
Chain of Aryl hydrocarbon receptor (Homo sapiens) (P35869 whole entry, looked up): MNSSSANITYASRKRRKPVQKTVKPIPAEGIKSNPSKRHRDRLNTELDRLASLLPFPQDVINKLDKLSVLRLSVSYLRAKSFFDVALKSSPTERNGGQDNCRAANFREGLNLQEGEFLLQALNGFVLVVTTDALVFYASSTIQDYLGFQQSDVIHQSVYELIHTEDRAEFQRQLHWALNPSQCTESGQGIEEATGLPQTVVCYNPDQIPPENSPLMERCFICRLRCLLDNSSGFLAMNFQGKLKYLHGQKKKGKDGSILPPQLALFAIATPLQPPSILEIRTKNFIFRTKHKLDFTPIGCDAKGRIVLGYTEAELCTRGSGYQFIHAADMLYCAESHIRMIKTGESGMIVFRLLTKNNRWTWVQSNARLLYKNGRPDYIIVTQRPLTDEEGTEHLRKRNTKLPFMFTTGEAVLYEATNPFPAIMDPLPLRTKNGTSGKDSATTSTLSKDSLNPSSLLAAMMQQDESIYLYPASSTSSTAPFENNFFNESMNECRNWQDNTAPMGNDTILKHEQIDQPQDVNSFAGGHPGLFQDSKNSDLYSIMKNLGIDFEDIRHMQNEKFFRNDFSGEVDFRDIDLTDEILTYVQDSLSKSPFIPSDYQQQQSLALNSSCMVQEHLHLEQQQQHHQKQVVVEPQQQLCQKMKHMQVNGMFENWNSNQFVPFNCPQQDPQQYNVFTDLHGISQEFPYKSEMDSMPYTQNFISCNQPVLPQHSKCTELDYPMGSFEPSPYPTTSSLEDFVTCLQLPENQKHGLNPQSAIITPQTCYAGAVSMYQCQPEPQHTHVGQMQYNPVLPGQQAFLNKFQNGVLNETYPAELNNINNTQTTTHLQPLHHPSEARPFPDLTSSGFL

With `NCCO/C=C/[C@H](N)C(=O)O`, the Potency result in assay [1], in assay [2], in assay [3] and in assay [4] was “inactive” each time.
As to `C[C@H](O)CN(C)C`, the Potency result in assay [1], in assay [2], in assay [3] and in assay [4] was “inactive” throughout.
With `CO[C@H]1C[C@H](O[C@H]2[C@H](C)[C@@H](O[C@@H]3O[C@H](C)C[C@H](N(C)C)[C@H]3O)[C@@H](C)C[C@]3(CO3)C(=O)[C@H](C)[C@@H](O)[C@@H](C)[C@@H](C)OC(=O)[C@@H]2C)O[C@@H](C)[C@@H]1O`, the Potency entry in assay [1], in assay [2], in assay [3] and in assay [4] was “inactive” throughout.
For `CC1(C)S[C@@H]2[C@H](NC(=O)[C@@H](NC(=O)N3CCNC3=O)c3ccccc3)C(=O)N2[C@H]1C(=O)O`, the Potency result in assay [1], in assay [2], in assay [3] and in assay [4] was “inactive” in each case.
For `Cc1cc(=O)c(C(=O)N[C@@H](C(=O)N[C@@H]2C(=O)N3C(C(=O)O)=C(CSc4nnnn4C)CS[C@H]23)c2ccc(O)cc2)c[nH]1`, the Potency entry in assay [1], in assay [2], in assay [3] and in assay [4] was “inactive” each time.
Regarding `COC1=C(OC)C(=O)C(C/C=C(\C)CC/C=C(\C)CC/C=C(\C)CC/C=C(\C)CC/C=C(\C)CC/C=C(\C)CC/C=C(\C)CC/C=C(\C)CC/C=C(\C)CCC=C(C)C)=C(C)C1=O`, the Potency entry in assay [1], in assay [2], in assay [3] and in assay [4] was “inactive” each time.
As for `CC(=NCc1ccccc1)c1ccccc1O`, the Potency result in assay [1], in assay [2], in assay [3] and in assay [4] was “inactive” in each case.
Consider `CC(C)(C)c1ccc2c(S(=O)(=O)O)c(C(C)(C)C)ccc2c1`, for which the Potency entry in assay [1], in assay [2] and in assay [3] was “inactive” throughout. In assay [4], the Potency is 9.52 µM (active).
Regarding `CCOC(=O)[C@H](CCc1ccccc1)N[C@@H](C)C(=O)N1[C@H](C(=O)O)C[C@H]2CCCC[C@@H]21`, the Potency entry in assay [1], in assay [2], in assay [3] and in assay [4] was “inactive” throughout.
Regarding `O=C(O)Cc1nn(Cc2ccc(Br)cc2F)c(=O)c2ccccc12`, the Potency result in assay [1], in assay [2], in assay [3] and in assay [4] was “inactive” in each case.
Consider `C/C(=C(/CCO)SSCC1CCCO1)N(C=O)Cc1cnc(C)nc1N` (stereo unspecified), for which the Potency entry in assay [1], in assay [2], in assay [3] and in assay [4] was “inactive” in each case.
In the case of `Cc1ccc(C(C)(C)c2ccc(C)cc2)cc1`, the Potency entry in assay [1], in assay [2], in assay [3] and in assay [4] was “inactive” each time.
As for `O=C(CCCN1CCN2CCCC2C1)c1ccc(F)cc1` (stereo unspecified), the Potency entry in assay [1], in assay [2], in assay [3] and in assay [4] was “inactive” throughout.
Turning to `CC(C)C[C@@H](NC(=O)[C@@H](O)[C@H](N)Cc1ccccc1)C(=O)O`, the Potency was 0.75 µM (active) in assay [1] and 0.376 µM (active) in assay [3]. For the same compound, the Potency result in assay [2] and in assay [4] was “inactive” throughout.
For `O=C(O)c1ccc(NC2OC[C@@H](O)[C@H](O)[C@H]2O)cc1` (stereo partly specified), the Potency result in assay [1], in assay [2], in assay [3] and in assay [4] was “inactive” in each case.
`CCCC(CCC)C(=O)OC1C[C@H]2CC[C@@H](C1)[N+]2(C)C` (stereo partly specified): the Potency result in assay [1], in assay [2], in assay [3] and in assay [4] was “inactive” each time.
As for `CC(=O)OCC(=O)[C@@]1(O)CC[C@H]2[C@@H]3CCC4=CC(=O)CC[C@]4(C)C3=CC[C@@]21C`, the Potency result in assay [1], in assay [2], in assay [3] and in assay [4] was “inactive” in each case.
As for `CN1C(=O)C[C@@H](C(=O)N[C@@H](Cc2cnc[nH]2)C(=O)N2CCC[C@H]2C(N)=O)NC1=O`, the Potency entry in assay [1], in assay [2], in assay [3] and in assay [4] was “inactive” each time.
Turning to `CNC(=O)C[C@@H](N)C(=O)N[C@@H](C(=O)N[C@@H]1C(=O)N2[C@@H]1SC(C)(C)[C@@H]2C(=O)O)c1ccc(O)cc1`, the Potency result in assay [1], in assay [2], in assay [3] and in assay [4] was “inactive” in each case.
Consider `COC(=O)[C@H]1[C@H]2C[C@H]3c4[nH]c5ccccc5c4CCN3C[C@H]2CC[C@@H]1O`, for which the Potency entry in assay [1], in assay [3] and in assay [4] was “inactive” each time. The Potency in assay [2] was 18.8 µM (active).
With `Cc1onc(-c2c(F)cccc2Cl)c1C(=O)N[C@@H]1C(=O)N2[C@@H]1SC(C)(C)[C@@H]2C(=O)O`, the Potency entry in assay [1], in assay [2], in assay [3] and in assay [4] was “inactive” throughout.
Consider `C[C@@H]1C(=O)NC2=Nc3cccc(Cl)c3CN21`, for which the Potency result in assay [1], in assay [2], in assay [3] and in assay [4] was “inactive” throughout.
As for `COC1[C@@H](O[C@@H]2O[C@H](C)[C@@H](O[C@H]3C[C@@](C)(O)[C@H](OC(=O)CC(C)C)[C@H](C)O3)[C@H](N(C)C)[C@H]2O)[C@@H](CC=O)C[C@@H](C)[C@@H](O)/C=C/C=C/C[C@@H](C)OC(=O)C[C@H]1OC(C)=O` (stereo partly specified), the Potency result in assay [1], in assay [2], in assay [3] and in assay [4] was “inactive” each time.
For the compound `C=CC[N@@+]12CC[C@@]34c5ccccc5N5/C=C6/[C@H]7C[C@H]8[C@@]9(CC[N@@+]8(CC=C)C/C7=C/CO)c7ccccc7N(/C=C(/[C@@H](C[C@@H]31)/C(=C\CO)C2)[C@H]54)[C@@H]69`, the Potency result in assay [1], in assay [2], in assay [3] and in assay [4] was “inactive” in each case.
